“And” between values parts separate entries of the source, which are not always exact repeats. Equal values may be shown once. Results filed as inconclusive are left out. The source made the active and inactive calls. Unless noted, calls come from the whole dose curve; as a rule, active = well fitted curve in the direction sought with a large enough effect in the repeat runs; inconclusive = weak or mixed curves; inactive = no such curve, though single readings can be large; an effect the other way counts as inactive or inconclusive.
Tests used:
[1] = qHTS assay for small molecule agonists of the p53 signaling pathway (AID 651631; calls by dose curve; note: nearly all actives have a fitted effect of over 15% in size)
Outline: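 Quantitative high-throughput format: 4,000 p53RE-bla HCT-116 cells/well, 5 h pre-incubation, 16 h compound exposure at 37 °C, 2 h room-temperature substrate step, fluorescence intensity measured.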

[2] = qHTS assay for small molecules that induce genotoxicity in human embryonic kidney cells expressing luciferase-tagged ATAD5 (AID 651632); note: nearly all actives have a fitted effect of over 15% in size
Outline: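 Cells were seeded at 2,000 per well, dosed with compound, and incubated 16 hr at 37C in 5% CO2. Luciferase activity was then quantified after a 30 min room-temperature incubation with Amplite.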

[3] = qHTS assay for small molecule agonists of the p53 signaling pathway - cell viability (AID 651633; calls by dose curve;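 note: p53RE-bla HCT reporter cells with a stable beta-lactamase p53 reporter; series mostly up to about 83 µM; nearly all actives have a fitted effect of over 30% in size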)
Outline: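 Viability counter-read: CellTiter-Glo luminescence (30 min, room temperature) in the same p53RE-bla plates. These plates had been exposed to compounds for 16 h at 37 C.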

[4] = qHTS assay for small molecules that induce genotoxicity in human embryonic kidney cells expressing luciferase-tagged ATAD5 - cell viability (AID 651634; calls by dose curve; note: nearly all actives have a fitted effect of over 25% in size; note: potency is the fitted concentration of half-maximal effect)
Outline: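 Cells (HEK293T, luciferase-tagged ATAD5) are seeded at 2,000 per well, dosed with compound or DMSO vehicle, and incubated 15.5 hr at 37C and 5% CO2. CellTiter-Fluor is added for 30 min before fluorescence is measured.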

[5] = qHTS assay for small molecule disruptors of the mitochondrial membrane potential - cell viability (AID 720634; calls by dose curve;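 note: human HepG2 liver cancer cells; series mostly up to about 83 µM; nearly all actives have a fitted effect of over 20% in size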)
Outline: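 Cytotoxicity was measured by ATP quantitation in HepG2 wells that had first been treated with compound for 1 hr and stained with m-MPI dye; CellTiter-Glo incubation was 30 min at room temperature.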

[6] = qHTS assay for small molecule disruptors of the mitochondrial membrane potential (AID 720635); note: potency is the fitted concentration of half-maximal effect
Outline: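 Mitochondrial membrane potential tracked with Mito-MPS dye, red aggregates (ex 540/em 590 nm) against green monomers (ex 490/em 535 nm). Compound treatment 1 hr at 37C, dye 30 min in HepG2.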

[7] = qHTS assay to test for compound auto fluorescence at 590 nm (red) in HepG2 cells (AID 720674)
Outline: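 Red autofluorescence (Ex/Em 540/590 nm, Rose Bengal sodium equivalents) was measured in HepG2 cells, 2,000 per well in MEM plus 10% FBS, plated overnight at 37 C. Readings were taken 1 hr after adding 23 nL compound or DMSO, at 37 C and 5% CO2.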

[8] = qHTS assay to test for compound auto fluorescence at 535 nm (green) in HepG2 cells (AID 720675)
[9] = qHTS assay to test for compound auto fluorescence at 460 nm (blue) in HEK293 cells (AID 720678)
Outline: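 Auto fluorescence in the blue band was quantified as triamterene equivalency. HEK293 cells were seeded at 2,000/well, dosed after a 4-5 hr attachment, and kept overnight at 37C before the 405/460 nm reading.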

[10] = qHTS assay to test for compound auto fluorescence at 590 nm (red) in HEK293 cells (AID 720679)
Outline: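 Autofluorescence equivalency to Rose Bengal sodium, 540/590nm, in HEK293 cells exposed overnight to 23 nL compound per well.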

[11] = qHTS assay to test for compound auto fluorescence at 535 nm (green) in HEK293 cells (AID 720680)
[12] = qHTS assay to test for compound auto fluorescence at 460 nm (blue) in HEK293 cell free culture (AID 720681)
Outline: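 Blue fluorescence (Ex 405/Em 460 nm, triamterene-equivalent) was read immediately after pin transfer of compound or DMSO into medium (DMEM, 10% FBS) without cells.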

[13] = qHTS assay to test for compound auto fluorescence at 590 nm (red) in HEK293 cell free culture (AID 720683)
Outline: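 Red-channel autofluorescence of compounds in culture medium (DMEM, 10% FBS), no cells, measured at 540/590 nm. Rose Bengal sodium is the reference fluorophore for equivalence.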

[14] = qHTS assay to test for compound auto fluorescence at 590 nm (red) in HepG2 cell free culture (AID 720684)
Outline: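 No cells present: MEM + 10% FBS only. Compound pinned in, red label read (540/590 nm). Activity = fluorescence equivalent to Rose Bengal sodium.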

[15] = qHTS assay to test for compound auto fluorescence at 460 nm (blue) in HepG2 cell free culture (AID 720685)
Outline: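 Cell-free plates of MEM plus 10% FBS received 23 nL compound or DMSO vehicle; blue-channel (405/460 nm) intensity scored against triamterene as reference fluorophore.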

[16] = qHTS assay to test for compound auto fluorescence at 535 nm (green) in HepG2 cell free culture (AID 720686)
[17] = qHTS assay to test for compound auto fluorescence at 460 nm (blue) in HepG2 cells (AID 720687)
Outline: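 Blue-channel autofluorescence (Ex/Em 405/460 nm, triamterene-equivalent) was measured after 1 hr compound exposure at 37 C, 5% CO2. Cells were HepG2, plated overnight at 37 C in MEM plus 10% FBS.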

[18] = qHTS assay to test for compound auto fluorescence at 535 nm (green) in HEK293 cell free culture (AID 720682)
Outline: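 Measurement is a direct plate read of green fluorescence (485 nm in, 535 nm out) after compound addition to serum-supplemented DMEM lacking cells, with fluorescein used to express intensities.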

[19] = target: Glucocorticoid receptor (Homo sapiens) (UniProt P04150); experiment: qHTS assay to identify small molecule agonists of the glucocorticoid receptor (GR) signaling pathway (AID 720691; active = well fitted activation curve with a large enough effect in the signal ratio in the repeat runs, not every such curve was filed as active; the % refers to the signal ratio)
Glucocorticoid receptor (Homo sapiens), sequence (P04150 whole entry, looked up): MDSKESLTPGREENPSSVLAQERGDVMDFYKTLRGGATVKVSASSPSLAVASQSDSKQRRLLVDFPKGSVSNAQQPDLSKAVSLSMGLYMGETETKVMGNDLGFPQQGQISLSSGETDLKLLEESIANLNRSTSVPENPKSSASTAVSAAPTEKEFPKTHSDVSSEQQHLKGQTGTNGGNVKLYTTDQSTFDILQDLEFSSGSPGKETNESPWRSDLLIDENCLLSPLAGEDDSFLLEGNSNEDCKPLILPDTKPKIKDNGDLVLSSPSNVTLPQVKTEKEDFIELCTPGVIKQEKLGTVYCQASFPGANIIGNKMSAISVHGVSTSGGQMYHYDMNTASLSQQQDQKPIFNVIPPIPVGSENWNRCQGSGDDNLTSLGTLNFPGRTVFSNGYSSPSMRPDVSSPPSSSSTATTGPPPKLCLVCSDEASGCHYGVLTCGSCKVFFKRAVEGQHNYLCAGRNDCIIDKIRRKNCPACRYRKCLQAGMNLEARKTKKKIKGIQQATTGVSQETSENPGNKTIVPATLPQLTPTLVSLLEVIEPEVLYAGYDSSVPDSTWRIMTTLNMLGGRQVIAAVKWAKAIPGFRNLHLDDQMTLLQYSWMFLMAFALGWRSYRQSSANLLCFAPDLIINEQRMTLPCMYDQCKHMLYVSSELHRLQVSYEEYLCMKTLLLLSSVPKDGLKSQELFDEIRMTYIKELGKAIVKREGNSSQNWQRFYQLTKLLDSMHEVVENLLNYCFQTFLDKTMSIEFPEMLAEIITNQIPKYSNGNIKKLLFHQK
Outline: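 Steps: seed GR-bla HeLa cells, incubate 4 h at 37 C/5% CO2; pin-transfer DMSO-dissolved compounds; incubate 18 h at 37 C; add LiveBLAzer B/G FRET substrate; after 2 h at room temperature, measure fluorescence.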

[20] = target: Glucocorticoid receptor (Homo sapiens) (UniProt P04150); experiment: qHTS assay to identify small molecule antagonists of the glucocorticoid receptor (GR) signaling pathway (AID 720692; active = well fitted inhibition curve with a large enough effect in the signal ratio in the repeat runs, not every such curve was filed as active; the % refers to the signal ratio)
Outline: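 Antagonism was scored as loss of dexamethasone-driven (5 nM final) reporter signal in HeLa cells bearing a glucocorticoid response element–beta-lactamase construct, after 18 h compound exposure at 37 C and 2 h FRET substrate loading.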

Measured: Potency

O=C(O)CC(O)C(=O)O (centres undefined)
not listed: [18] | [19] | [20]
inactive: all other assays above

NS(=O)(=O)O
not listed: [6]
inactive: all other assays above

C[C@](N)(Cc1ccc(O)c(O)c1)C(=O)O
not listed: [6] | [19] | [20]
inactive: all other assays above

Cc1c(C(=O)O)c(O)cc2c1C(=O)c1c(O)c([C@@H]3O[C@H](CO)[C@@H](O)[C@H](O)[C@H]3O)c(O)c(O)c1C2=O
active: [4] 11.9 µM and 37.6 µM and 54.5 µM
not listed: [6]
inactive: all other assays above

CCCc1cc(=O)[nH]c(=S)[nH]1
not listed: [6] | [18] | [19] | [20]
inactive: all other assays above

CN(C)CCOC(C)(c1ccccc1)c1ccccn1 (centres undefined)
not listed: [6] | [18] | [19] | [20]
inactive: all other assays above

CN(C)C(=O)Nc1ccc(Cl)c(Cl)c1
active: [6] 29.8 µM
not listed: [18]
inactive: all other assays above

O=C(O)c1ccccc1
not listed: [18] | [19] | [20]
inactive: all other assays above

OC[C@H]1O[C@H](O[C@]2(CCl)O[C@H](CCl)[C@@H](O)[C@@H]2O)[C@H](O)[C@@H](O)[C@H]1Cl
inactive: all assays above

CN(N=O)C(=O)N[C@@H]1[C@@H](O)[C@H](O)[C@@H](CO)O[C@@H]1O
not listed: [6]
inactive: all other assays above

COc1ccc(C(Cl)=C(c2ccc(OC)cc2)c2ccc(OC)cc2)cc1
active: [6] 13.6 µM and 21.7 µM
not listed: [20]
inactive: all other assays above

CCOC(N)=O
not listed: [6] | [19] | [20]
inactive: all other assays above

O=C1c2c(O)cccc2Cc2cccc(O)c21
not listed: [6]
inactive: all other assays above

Source: PubChem BioAssay (Tox21)
